Assay [1] concerns XIP peptide (Xip251-270) binding. In words: XIP fragment 251-270 binding compounds – biochemical, small-molecule microarray, fluorescence 635/667 nm, 0.1 µg/mL protein, primary screen (AID 1182). As to conditions: fluorescent protein binding, 635 nm, higher = more signal, called active from +8 up or from −8 down.
The test system of a further assay is XIP peptide (Xip251-270). The experiment in a line: compounds binding XIP fragment 251-270 – biochemical, small-molecule microarray, fluorescence 635/667 nm, 0.5 µg/mL protein, primary screen (AID 1183). Particulars: fluorescence 635 nm, higher = more signal.
Assay [2] is described as follows: blood-stage malaria parasite viability loss – strain 3D7, DAPI fluorescence, 100 nL, primary screen (AID 1184).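 Also: parasites grown inside human red blood cells in medium with human serum.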 As to conditions: P. falciparum 3D7 growth, 3 d, higher = more signal.
For assay [3], the target named is Homeobox protein Hox-A13 (Mus musculus) (UniProt Q62424). In words: disruptors of Hoxa13 oligonucleotide interaction – biochemical, fluorescence polarization, labeled oligonucleotide, primary screen (AID 1185). Particulars: Hoxa13:DNA binding, 15 min, higher = more signal, called active from +8 up or from −8 down. (In general: Fluorescence polarisation rises when a labelled molecule tumbles more slowly, as on binding a larger partner.)

Assay [4] can be described thus: blockers of DNA damage checkpoint Chk1 activation – imaging, HeLa, hydroxyurea, phospho-Chk1 antibody, percent positive cells, primary screen (AID 1186). Particulars: hydroxyurea-induced phospho-Chk1 immunofluorescence imaging, higher = more signal.
Assay [5] in a line: blockers of DNA damage checkpoint Chk1 activation – imaging, HeLa, hydroxyurea, phospho-Chk1 nuclear intensity, primary screen (AID 1187). Particulars: hydroxyurea-induced phospho-Chk1 immunofluorescence imaging, higher = more signal.

Each structure is given as a SMILES string. Calls of active or inactive are those of the source. Unless noted, no rule for the calls is given here.

Sequence of Homeobox protein Hox-A13 (Mus musculus) (Q62424 whole entry, looked up): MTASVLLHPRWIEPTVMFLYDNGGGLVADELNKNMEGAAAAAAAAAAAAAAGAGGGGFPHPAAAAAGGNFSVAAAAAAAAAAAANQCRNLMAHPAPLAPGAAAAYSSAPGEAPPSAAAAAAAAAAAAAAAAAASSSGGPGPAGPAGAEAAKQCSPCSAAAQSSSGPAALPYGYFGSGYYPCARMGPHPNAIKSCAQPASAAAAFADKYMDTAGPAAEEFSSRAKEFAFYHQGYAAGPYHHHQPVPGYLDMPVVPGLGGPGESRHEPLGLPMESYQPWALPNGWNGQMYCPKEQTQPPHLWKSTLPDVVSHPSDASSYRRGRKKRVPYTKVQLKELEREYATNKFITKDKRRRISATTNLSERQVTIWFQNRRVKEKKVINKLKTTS

`COCCOC(=O)N1C(=O)[C@@]2(c3cc(C#Cc4ccc(OC)cc4)ccc31)[C@H](C(=O)N1CCN(c3ncccn3)CC1)[C@H]1C(=O)O[C@H](c3ccccc3)[C@H](c3ccccc3)N1[C@@H]2c1ccccc1OCCO`: the composite z-score is -0.148 (inactive) in assay [1] and 0.561 with XIP peptide (Xip251-270). In addition, the z-score was -1.51 in assay [2], -0.114 (inactive) in assay [3], -0.019 (inactive) in assay [4] and -0.0377 (inactive) in assay [5].
As to `C=CCN1C(=O)[C@@]2(O[C@@H](CCn3cc([C@H](O)c4ccccc4)nn3)[C@H]([Si](C)(C)c3ccc(OC)cc3)[C@H]2C)c2ccccc21`, the figures for the composite z-score (in assay [1]; in the assay on XIP peptide (Xip251-270)) were -0.0466 (inactive) and 0.857, respectively. For the same molecule, the z-score is -0.99 in assay [2], -5.69 (inactive) in assay [3], -0.763 (inactive) in assay [4] and -1.51 (inactive) in assay [5].
On to `CCOC(=O)C1=CC[C@@H](c2ccccc2C(F)(F)F)N(S(=O)(=O)c2ccc(C)cc2)C1`, for which the results for the composite z-score (in assay [1]; with XIP peptide (Xip251-270)) were 0.561 (inactive) and 0.667, respectively. In addition, the z-score is -0.386 in assay [2], -2.64 (inactive) in assay [3], -0.155 (inactive) in assay [4] and -0.341 (inactive) in assay [5].
As to `C[N+](C)(C)CCCC[C@@H]1NC(=O)[C@@H]2C[C@H](C(=O)O)[C@H](c3ccc(O)cc3)N2C1=O`, the composite z-score in assay [1] was 2.65 (inactive); in the assay on XIP peptide (Xip251-270), 0.124. In addition, the z-score in assay [2] is -0.195; in assay [3], -1.93 (inactive); in assay [4], 0.115 (inactive); in assay [5], 0.274 (inactive).
In the case of `CC=CC(O)C1C=CC2C(=O)N(c3ccccc3)C(=O)C2N1Nc1ccccc1` (stereo not given), the values for the composite z-score (in assay [1]; in the assay on XIP peptide (Xip251-270)) were 0.228 (inactive) and 0.813, respectively. Also, the z-score in assay [2] is -0.0445; in assay [3] it was -4.14 (inactive); in assay [4] it was 0.0716 (inactive); in assay [5], -0.167 (inactive).
With `O=C(O)[C@]1(Cc2ccccc2)N=C(c2ccc(OCCCO)cc2)O[C@@H]1c1ccccc1`, the composite z-score is -0.243 (inactive) in assay [1] and 0.48 in the assay on XIP peptide (Xip251-270). The z-score was 1.24 in assay [2], -4.93 (inactive) in assay [3], 0.282 (inactive) in assay [4] and 0.37 (inactive) in assay [5].
For `COC(=O)[C@@]1(Cc2ccccc2)[C@H]2c3cc(C(=O)N4CCCC4)n(Cc4cc(F)cc5c4OCOC5)c3C[C@H]2CN1C(=O)c1ccccc1`, the composite z-score in assay [1] is 0.766 (inactive); in the assay on XIP peptide (Xip251-270), 0.828. Besides, the z-score in assay [2] was -1.65; in assay [3] it was -5.42 (inactive); in assay [4], 0.189 (inactive); in assay [5], 0.435 (inactive).
Regarding `C=C(/C(=C/C[C@@H](OC(=O)c1ccncc1)c1ccc(OCCO)cc1)c1cc(C(=O)OC)ccc1OC)C(C)C`, the results for the composite z-score (in assay [1]; in the assay with XIP peptide (Xip251-270)) were 0.281 (inactive) and 0.309, respectively. Moreover, the z-score in assay [2] was -2.78; in assay [3] it was -3.5 (inactive); in assay [4] it was -0.899 (inactive); in assay [5] it was -0.125 (inactive).
With `C=C[C@@H](COC(C)=O)NS(=O)(=O)c1ccc(Br)cc1`, the figures for the composite z-score (in assay [1]; in the assay with XIP peptide (Xip251-270)) were 0.0525 (inactive) and 0.113, respectively. For the same molecule, the z-score in assay [2] was 0.4; in assay [3], 0.34 (inactive); in assay [4] it was -0.249 (inactive); in assay [5] it was -0.227 (inactive).
Consider `C[C@]12C(=O)N(CCCCCCO)[C@@H]3C(=O)N(c4ccc(Cl)cc4)CC=CC31O[C@@H]1/C=C\CCCOC(=O)C12` (stereo not given in full), for which the composite z-score in assay [1] was -0.295 (inactive); in the assay on XIP peptide (Xip251-270) it was -0.0821. In addition, the z-score is -0.692 in assay [2], -4.68 (inactive) in assay [3], -0.659 (inactive) in assay [4] and 0.264 (inactive) in assay [5].
For `CC(C)C(=C=CC[C@H](O)c1ccc(OCCO)cc1)C[C@H](O)c1cc(Cl)cc(Cl)c1O`, the composite z-score is 0.263 (inactive) in assay [1] and 0.746 in the assay with XIP peptide (Xip251-270). Besides, the z-score is -2.74 in assay [2], -1.35 (inactive) in assay [3], -0.289 (inactive) in assay [4] and 0.18 (inactive) in assay [5].
For `O=C(CS)NCCCCCCNC(=O)[C@H]1C[C@H]2C(=O)N[C@@H](Cc3ccccc3)C(=O)N2[C@H]1c1cccc(OCCO)c1`, the composite z-score in assay [1] is 0.168 (inactive); in the assay with XIP peptide (Xip251-270), 0.825. Further, the z-score in assay [2] was 0.107; in assay [3] it was -1.03 (inactive); in assay [4], -0.0078 (inactive); in assay [5], 0.671 (inactive).
Regarding `CC(C)(C)OC(=O)CC[C@]1(C(=O)O)N=C(c2ccc(OCCCO)cc2)O[C@H]1c1ccccc1CN=[N+]=[N-]`, the values for the composite z-score (in assay [1]; with XIP peptide (Xip251-270)) were 0.109 (inactive) and 0.405, respectively. The z-score in assay [2] is -0.711; in assay [3] it was -4 (inactive); in assay [4] it was -0.287 (inactive); in assay [5], -0.499 (inactive).
In the case of `CC(C)N1CC=CC23O[C@@H]4C=CCCOC(=O)C4[C@H]2C(=O)N(CCO)[C@@H]3C1=O` (stereo not given in full), the composite z-score is -0.3 (inactive) in assay [1] and 0.172 in the assay with XIP peptide (Xip251-270). For the same molecule, the z-score was -0.434 in assay [2], -4.46 (inactive) in assay [3], -0.494 (inactive) in assay [4] and -0.578 (inactive) in assay [5].
As for `C[C@@H]1ON(c2ccc(C(=O)OC(C)(C)C)cc2)[C@H](c2ccc(Br)cc2)[C@H]1C(=O)N1C(=O)OC[C@H]1Cc1ccccc1`, the results for the composite z-score (in assay [1]; with XIP peptide (Xip251-270)) were 0.36 (inactive) and 0.321, respectively. The z-score in assay [2] was -0.238; in assay [3], -0.654 (inactive); in assay [4], -0.55 (inactive); in assay [5], -0.237 (inactive).

Source of the values: PubChem BioAssay.
